# Test results reported in PubChem BioAssay.
# Calls of active or inactive are those of the source.
# Experiments:
# [1] = anti-His antibody binders, primary screen, artefact control for SMM control protein annotation, biochemical, small-molecule microarray, 635 nm fluorescence (AID 1128); settings: anti-His Alexa647 antibody binding, higher = more signal;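 also: score merges feature fluorescence with signal-to-noise for each printed compound spot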
# [2] = tested on: Human papillomavirus type 1a E7 protein (residues 1-88); assay: HPV1a E7 small-molecule binders, primary screen, biochemical, small-molecule microarray, residues 1-88, 635 nm (AID 1129); settings: small-molecule microarray binding, fluorescence 635 nm; higher = more signal
# [3] = target: Focal adhesion kinase 1 (Homo sapiens) (UniProt Q05397); assay: small-molecule microarray binders of FAK, primary screen, biochemical, 635/667 nm fluorescence, BSA, DTT (AID 1130); settings: PTK2 binding, 635 nm fluorescence, higher = more signal;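 also: composite of spot emission at 667 nm and signal to noise over triplicate slides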
# [4] = tested on: Fibrinogen (Alexa647-labelled); assay: fibrinogen binders on compound microarrays, profiling panel, artefact control for SMM control-protein annotation, biochemical, small-molecule microarray, 635/667 nm fluorescence (AID 1131); settings: fibrinogen-A647 binding fluorescence, higher = more signal;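 also: z-score merges 667 nm fluorescence with per-spot signal-to-noise over triplicate slides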
# [5] = target: Follistatin (Homo sapiens) (UniProt P19883); assay: follistatin binders on small-molecule microarrays, primary screen, biochemical, small-molecule microarray, 635/667 nm fluorescence (AID 1132); settings: FST binding, 635 nm fluorescence, higher = more signal
# [6] = target: Fibroblast growth factor 2 (Homo sapiens) (UniProt P09038); assay: FGF2 binders on small-molecule microarrays, primary screen, biochemical, small-molecule microarray, 635/667 nm fluorescence (AID 1133); settings: small-molecule microarray binding, FGF2, fluorescence 635/667; higher = more signal
# [7] = mitochondrial membrane potential change in A549 cells, profiling panel, cell-based, JC-1 fluorescence, basal, 24 h, 100 nL (AID 1138); settings: higher = more signal;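 also: A549 lung adenocarcinoma cells under basal conditions with no added stimulus; test concentration not given here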
# Lefty1 = Lefty1 binders on small-molecule microarrays, primary screen, biochemical, small-molecule microarray, 635/667 nm fluorescence (AID 1139); settings: small-molecule microarray binding, fluorescence 635/667; higher = more signal
# [8] = tested on: wheat germ agglutinin (Triticum aestivum), Alexa647-labelled; assay: wheat germ agglutinin binders on compound microarrays, profiling panel, artefact control for SMM control-protein annotation, biochemical, small-molecule microarray, 635/667 nm fluorescence (AID 1140); settings: WGA-A647 binding, 635 nm fluorescence, higher = more signal;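 also: score merges 667 nm feature emission with signal to noise over triplicate slides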
# [9] = target: Luciferin 4-monooxygenase (Photinus pyralis) (UniProt P08659); assay: firefly luciferase enzyme inhibitors, primary screen, biochemical, luminescence, purified enzyme, 2006 set (AID 1141); settings: SteadyGlo luminescence, 30 min, higher = more signal, called active from +8 up or from −8 down;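 also: cell-free assay with purified firefly luciferase at 100 ng per well in PBS; test concentration not given here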
# Luciferin 4-monooxygenase (Photinus pyralis), sequence (P08659 whole entry, looked up): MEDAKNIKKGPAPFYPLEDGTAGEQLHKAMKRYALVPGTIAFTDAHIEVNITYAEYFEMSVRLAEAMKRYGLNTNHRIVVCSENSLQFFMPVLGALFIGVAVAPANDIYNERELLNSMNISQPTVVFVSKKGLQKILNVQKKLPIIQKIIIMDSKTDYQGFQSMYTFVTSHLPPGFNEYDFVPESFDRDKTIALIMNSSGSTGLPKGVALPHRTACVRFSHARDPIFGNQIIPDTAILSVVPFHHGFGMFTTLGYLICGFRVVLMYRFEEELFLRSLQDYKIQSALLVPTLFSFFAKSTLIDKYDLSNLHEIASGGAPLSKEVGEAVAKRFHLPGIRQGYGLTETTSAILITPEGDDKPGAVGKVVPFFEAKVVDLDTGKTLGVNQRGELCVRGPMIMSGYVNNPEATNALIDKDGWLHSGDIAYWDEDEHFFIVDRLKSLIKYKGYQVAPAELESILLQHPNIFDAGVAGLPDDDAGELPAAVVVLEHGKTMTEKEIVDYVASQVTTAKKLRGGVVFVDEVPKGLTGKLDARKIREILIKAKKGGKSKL
# Fibroblast growth factor 2 (Homo sapiens), sequence (P09038 whole entry, looked up): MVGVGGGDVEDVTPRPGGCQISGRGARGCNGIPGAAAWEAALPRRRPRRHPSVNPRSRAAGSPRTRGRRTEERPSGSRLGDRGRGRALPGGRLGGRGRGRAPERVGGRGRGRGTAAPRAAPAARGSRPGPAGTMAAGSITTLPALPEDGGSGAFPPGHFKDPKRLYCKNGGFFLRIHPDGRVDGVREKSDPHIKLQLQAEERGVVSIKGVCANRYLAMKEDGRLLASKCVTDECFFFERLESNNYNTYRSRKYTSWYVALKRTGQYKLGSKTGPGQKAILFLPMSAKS
# Focal adhesion kinase 1 (Homo sapiens), sequence (Q05397 whole entry, looked up): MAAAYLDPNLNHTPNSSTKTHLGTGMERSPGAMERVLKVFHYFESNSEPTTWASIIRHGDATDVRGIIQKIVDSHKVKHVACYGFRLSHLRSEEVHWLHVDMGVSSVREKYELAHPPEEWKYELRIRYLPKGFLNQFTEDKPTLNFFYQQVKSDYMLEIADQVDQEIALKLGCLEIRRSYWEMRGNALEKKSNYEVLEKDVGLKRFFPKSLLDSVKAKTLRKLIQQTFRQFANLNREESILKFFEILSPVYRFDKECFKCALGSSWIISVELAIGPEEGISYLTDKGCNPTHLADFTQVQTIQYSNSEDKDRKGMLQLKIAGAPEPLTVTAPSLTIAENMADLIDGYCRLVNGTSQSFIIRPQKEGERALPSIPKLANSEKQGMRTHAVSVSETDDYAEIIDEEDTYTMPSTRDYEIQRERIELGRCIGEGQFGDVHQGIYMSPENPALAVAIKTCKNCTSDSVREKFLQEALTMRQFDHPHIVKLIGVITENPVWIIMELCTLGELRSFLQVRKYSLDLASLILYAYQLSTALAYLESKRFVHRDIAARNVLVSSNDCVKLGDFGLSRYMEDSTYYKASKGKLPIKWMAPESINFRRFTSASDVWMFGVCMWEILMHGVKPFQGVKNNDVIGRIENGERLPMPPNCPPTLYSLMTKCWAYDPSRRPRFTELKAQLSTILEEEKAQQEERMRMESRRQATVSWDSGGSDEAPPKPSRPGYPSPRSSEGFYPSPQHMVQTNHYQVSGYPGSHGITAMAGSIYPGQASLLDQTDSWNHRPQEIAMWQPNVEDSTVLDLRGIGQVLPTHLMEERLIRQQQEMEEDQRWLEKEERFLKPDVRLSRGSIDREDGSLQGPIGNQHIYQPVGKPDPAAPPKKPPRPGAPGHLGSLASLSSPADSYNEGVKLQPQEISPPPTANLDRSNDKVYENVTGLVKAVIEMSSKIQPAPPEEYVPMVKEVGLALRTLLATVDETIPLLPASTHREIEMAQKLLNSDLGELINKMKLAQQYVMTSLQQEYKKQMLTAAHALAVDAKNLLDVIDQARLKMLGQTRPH
# Follistatin (Homo sapiens), sequence (P19883 whole entry, looked up): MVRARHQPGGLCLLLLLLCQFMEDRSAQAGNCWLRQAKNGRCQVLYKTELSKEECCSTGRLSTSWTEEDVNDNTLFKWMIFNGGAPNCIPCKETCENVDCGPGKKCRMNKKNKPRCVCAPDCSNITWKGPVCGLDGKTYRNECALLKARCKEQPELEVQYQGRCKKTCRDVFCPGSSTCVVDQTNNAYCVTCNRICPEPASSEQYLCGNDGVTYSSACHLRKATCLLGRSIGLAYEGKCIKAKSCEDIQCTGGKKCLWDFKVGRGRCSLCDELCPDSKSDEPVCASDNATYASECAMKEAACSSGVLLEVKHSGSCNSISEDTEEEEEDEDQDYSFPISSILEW
SMILES,composite z-score [1],composite z-score [2],composite z-score [3],composite z-score [4],composite z-score [5],composite z-score [6],z-score [7],composite z-score (Lefty1),composite z-score [8],z-score [9]
COC(=O)C(CC#Cc1ccc2c(c1)[C@]1(C(=O)N2)[C@H](C(=O)Nc2nc3ccccc3s2)[C@H]2C(=O)O[C@H](c3ccccc3)[C@H](c3ccccc3)N2[C@@H]1c1ccc(O)cc1)C(=O)OC,0.274,1.24,0.936,0.947,1.2,0.973,-2.25,0.963,1.01,0.416 (inactive)
C=CCOC(=O)[C@H]1[C@@H]2C(=O)O[C@@H](c3ccccc3)[C@@H](c3ccccc3)N2[C@@H](c2ccc(OCCOC(=O)[C@H]3C[C@H]4C(=O)N[C@@H](CCCC[N+](C)(C)C)C(=O)N4[C@H]3c3ccc(O)cc3)cc2)[C@]12C(=O)Nc1ccc(I)cc12,1.24,1.08,0.38,-0.154,1.38,1.14,0.694,1.27,0.0577,-0.666 (inactive)
CCCC[C@@H]1C[C@H]1[C@@H](NC(=O)c1cccs1)c1ccc(-c2ccccc2)cc1,0.433,0.852,0.0412,0.149,0.552,-0.292,0.319,0.361,0.849,1.65 (inactive)
COc1cc(NN2C(C(O)c3ccco3)C=CC3C(=O)N(c4ccccc4)C(=O)C32)cc(OC)c1OC (stereo not given),0.284,1.06,0.21,-0.0129,0.363,-0.132,-0.16,0.199,0.0464,-2.51 (inactive)
CC(C)C[C@@H]1NC(=O)[C@H](C(C)C)NC(=O)[C@@]23C(=O)N[C@@H](Cc4ccccc4)C2[C@H](C)[C@@]2(C)O[C@H]2C3/C=C/CC/C=C/CNC1=O (stereo not given in full),0.65,0.466,0.262,0.972,1.29,1.53,0.276,1.15,0.229,-0.219 (inactive)
NC(=O)NCC#Cc1ccc2c(c1)[C@]1(C(=O)N2)[C@H](C(=O)Nc2nc3ccccc3s2)[C@H]2C(=O)O[C@H](c3ccccc3)[C@H](c3ccccc3)N2[C@@H]1c1ccccc1OCCO,0.678,0.759,0.997,0.764,1.22,0.624,-2.46,1.34,1.1,-0.921 (inactive)
CN(C)CCCCCCNC(=O)[C@H]1C[C@H]2C(=O)N[C@@H](CCCCN)C(=O)N2[C@H]1c1cccc(OCCO)c1,3.31,1.35,3.91,0.977,1.54,0.844,0.332,1.41,1.64,-0.485 (inactive)
CCC[C@@H]1C[C@@]1(CCC)[C@@H](NC(=O)c1ccccc1)c1cccc(Cl)c1,1.52,1.17,0.535,0.596,0.219,-0.331,0.349,-0.544,1.11,0.841 (inactive)
COCCOC(=O)N1C(=O)[C@@]2(c3cc(C#CCNC(N)=O)ccc31)[C@H](C(=O)Nc1nc3ccccc3s1)[C@H]1C(=O)O[C@H](c3ccccc3)[C@H](c3ccccc3)N1[C@@H]2c1ccc(OCCO)cc1,-0.187,0.669,0.346,0.901,1.36,1.08,-2.31,0.9,0.677,-2.41 (inactive)
CC1(C)[C@@H]2CC(C(O)C3C=CC4C(=O)N(c5ccccc5)C(=O)C4N3Nc3ccc([N+](=O)[O-])cc3)=C[C@H]1C2 (stereo not given in full),1.11,1.27,0.368,1.04,1.16,0.488,-1.25,0.619,0.728,0.285 (inactive)
O=C1OCCC/C=C\[C@H]2OC34C=CCN(Cc5ccccc5)C(=O)[C@H]3N(CCCO)C(=O)[C@@H]4C12 (stereo not given in full),-0.14,-0.496,-0.66,-1.64,-1.29,-1.08,1.26,-1.28,-0.443,-1.26 (inactive)
CN(C)C(=O)[C@@]1(CCS(=O)(=O)c2ccccc2)COC(c2ccc(OCCCO)cc2)=N1,1.45,1.24,0.119,0.993,0.66,-0.0861,-0.572,-0.589,0.93,-0.446 (inactive)
Cc1ccc(S[C@]2(C(=O)O)CC(=O)N(C(C)C)[C@@H]2c2ccc(CO)cc2I)cc1,3.36,0.476,0.929,0.432,1.12,0.253,1.33,-0.176,0.939,-2.26 (inactive)
N#Cc1ccc(NN2C(C(O)C(c3ccccc3)c3ccccc3)C=CC3C(=O)N(c4ccccc4)C(=O)C32)cc1 (stereo not given),0.238,1.26,0.545,1.01,0.337,-0.469,1.49,-0.0452,1.4,0.523 (inactive)
O=C1NC(=O)C2C1C=CC(C(O)c1cccs1)N2Nc1ccc(Cl)cc1Cl (stereo not given),0.541,-0.443,-0.0686,-0.868,-0.222,-0.534,-0.384,-0.245,0.22,-1.64 (inactive)
[N-]=[N+]=NCc1ccccc1C[C@]1(C(=O)N2CCCCC2)N=C(c2ccc(OCCCO)cc2)O[C@H]1c1ccccc1N=[N+]=[N-],2.87,1.23,1.71,0.984,0.887,-0.0521,-0.756,-0.0342,1,-9.69 (active)
C[N+](C)(C)CCCC[C@@H]1NC(=O)[C@H]2C[C@@H](C(=O)NCCCCCCNC(=O)CS)[C@@H](c3cccc(OCCO)c3)N2C1=O,1.03,-0.945,0.434,-1.56,0.897,0.885,-0.32,-1.36,0.396,-0.252 (inactive)
COc1ccc([C@H]2OC[C@@H]3C[C@@H](Cc4ccccc4)C(=O)N32)cc1,1.3,0.527,-0.181,-0.0072,0.62,0.91,1.25,1.08,0.208,0.0077 (inactive)
C=C(CCCC)/C(=C/C[C@@H](OC(=O)c1ccncc1)c1ccc(OCCO)cc1)c1cc(C(=O)OC)ccc1OC,0.551,1.12,0.0056,-0.117,0.641,0.0097,1.21,0.865,0.229,-0.551 (inactive)
COCCOC(=O)N1C(=O)[C@@]2(c3ccccc31)[C@H](c1ccc(O)cc1)N1[C@H](c3ccccc3)[C@H](c3ccccc3)OC(=O)[C@H]1[C@@H]2C(=O)Nc1nc2ccccc2s1,1.97,1.17,0.475,0.961,0.695,0.408,-2.42,0.259,1.14,-1.32 (inactive)
COCCOC(=O)N1C(=O)[C@@]2(c3cc(C#Cc4ccc(OC)cc4)ccc31)[C@H](c1ccc(OCCO)cc1)N1[C@H](c3ccccc3)[C@H](c3ccccc3)OC(=O)[C@H]1[C@@H]2C(=O)N1CCN(c2ncccn2)CC1,0.343,1.15,0.424,-0.51,1.21,1.43,-0.918,1.28,-0.0073,-0.618 (inactive)
COC(=O)c1c(CC[C@@H](CO)NC(=O)NCCn2cc(C3(O)CCCC3)nn2)oc(C(C)=O)c1C(=O)OC,0.828,0.0881,0.182,0.292,-0.273,0.247,-0.415,0.199,0.128,0.7 (inactive)
COCCOC(=O)N1C(=O)[C@@]2(c3cc(C#CCC(C(=O)OC)C(=O)OC)ccc31)[C@H](C(=O)N1CCN(c3ncccn3)CC1)[C@H]1C(=O)O[C@H](c3ccccc3)[C@H](c3ccccc3)N1[C@@H]2c1ccccc1OCCO,1.02,1.2,0.467,0.997,1.38,1.29,-0.835,1.54,0.755,-0.291 (inactive)
COc1ccc(CCNC(=O)[C@@H]2c3ccccc3C(=O)N(Cc3ccccc3Cl)[C@H]2c2ccc(CO)cc2)cc1,0.218,1.14,0.224,0.435,0.495,0.187,2.4,-0.0833,0.261,-0.745 (inactive)
COCCOC(=O)N1C(=O)[C@@]2(c3cc(C#Cc4ccc(OC)cc4)ccc31)[C@H](c1ccc(O)cc1)N1[C@H](c3ccccc3)[C@H](c3ccccc3)OC(=O)[C@H]1[C@@H]2C(=O)N1CCc2cc(OC)c(OC)cc2C1,0.744,0.7,1.02,0.935,1.02,0.413,-0.734,0.785,0.555,0.644 (inactive)
C=CCC(OC(C)=O)[C@@H]1[C@@H](N(Cc2ccc(-c3ccccc3)cc2)C(=O)Cc2ccc(OC)cc2)c2cc(OCCCO)ccc2N1C(=O)Cc1ccc2ccccc2c1 (stereo not given in full),-0.142,-0.442,0.151,0.389,-0.0399,-0.197,0.112,0.168,0.182,-0.358 (inactive)
CC(C)C[C@@H]1NC(=O)[C@@H]2C[C@H](C(=O)O)[C@H](c3cccc(OCCO)c3)N2C1=O,2.29,-0.312,-0.176,-0.0031,0.495,0.89,-0.0906,-0.375,0.275,-0.291 (inactive)
